# Activity calls are given as the source filed them. A call without a number means that no potency is given here. The call rests on the fitted dose curve; in most records, active means well fitted activation curve with a large enough effect; inconclusive means small, poorly fitted or top-dose-only effect; inactive means no such curve, though single readings can be large or run the other way.
# Assay: Confirmatory qHTS for Identification of Small Molecule Activators of Huntingtin-Antisense Promoter Activity
# Details: HEK293 HTT-AS promoter firefly luciferase reporter, 24 h; series mostly up to 57.5 µM
# Method in brief: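 Plated reporter HEK293 cells (24 h) received library compounds at up to 57.5 uM final or 50 uM PTC124, incubated 24 h at 37C; firefly luciferase luminescence was then recorded with Dual-Glo reagent.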
# Potency means the concentration at half of the fitted maximal effect.
row,SMILES,Potency
1,Cc1ccc(Cl)cc1N1CCN(C(=O)CCS(=O)(=O)c2ccc3c(c2)oc(=O)n3C)CC1,inactive
2,O=c1cc(-c2ccccc2)oc2cc(O)cc(O)c12,26.9 µM (active)
3,O=C(NCCc1nc2ccccc2n1CCCOc1ccc(Cl)cc1)C1CCCCC1,inactive
4,Cc1noc(/C=C/c2ccccc2F)c1S(=O)(=O)N1CCC(C(=O)Nc2ccc(C#N)cc2)CC1,inactive
5,COc1ccccc1C1CC(=O)NC(C)=C1C(=O)OC1CCCCCC1 (centres undefined),inactive
6,Cc1cccc(N2CCN(S(=O)(=O)c3ccc(F)c(C(=O)Nc4cccc(Cl)c4C)c3)CC2C)c1 (centres undefined),inactive
7,CCOc1ccc(S(=O)(=O)N(C(C)=O)c2ccc3oc(C)c(C(=O)OC)c3c2)cc1,inactive
8,O=C(CSc1nc(-c2cccc(F)c2)[nH]c1-c1ccccc1)Nc1ccc2c(c1)OCCO2,inactive
9,N#Cc1ccccc1S(=O)(=O)N1CCC(Oc2ccc(-n3cnnn3)cc2)CC1,inactive
10,Cc1nc(-c2ccc(Cl)cc2)sc1CCNC(=O)Cc1ccc(F)cc1,inactive
11,CCCCOc1ccc(CNC(=O)Cc2ccc(NC(=O)N3CCSc4ncccc43)cc2)cc1,inactive
12,FC(F)(F)c1cccc(Nc2c3c(nc4ccc(Cl)cc24)CCC3)c1,inactive
13,CCOc1ccc(NCc2cccn2-c2nnc(N3CCC(C(=O)NCCc4ccc(OC)c(OC)c4)CC3)s2)cc1,inactive
14,Cc1ccccc1Nc1c(-c2cccnc2)nc2cccc(C)n12,inactive
15,COc1ccc2c(c1)CCc1c(C(=O)Nc3c(C)nn(Cc4ccccc4C)c3C)noc1-2,inactive
16,COc1cccc(NS(=O)(=O)c2ccc3[nH]cc(C(=O)NCCc4ccc(C)cc4)c(=O)c3c2)c1,inactive
17,N#Cc1nc(-c2ccc(COc3ccc(Cl)cc3)o2)oc1N1CCC(C(N)=O)CC1,inactive
18,CC(C)C1C(=O)Nc2ccc(S(=O)(=O)NCc3ccc(Cl)cc3)cc21 (centres undefined),inactive
19,Cc1ccc(Cl)cc1N1CCN(C(=O)c2ccc3c(c2)N(Cc2ccc(F)cc2)CCS3)CC1,inactive
20,Cc1ccc(C)c(N2CCN(C(=O)CCS(=O)(=O)c3ccc4c(c3)CC(=O)N4C)CC2)c1,inactive

row,SMILES,Potency
1,CSc1ccc(CCNc2ncnc3onc(C)c23)cc1,inactive
2,COc1ccc([C@@H]2CNC(=O)C2)cc1OC1CCCC1,inactive
3,COc1ccc(S(=O)(=O)N2CCC(c3nnnn3-c3ccccc3)CC2)cc1OC,inactive
4,CCCS(=O)(=O)NCCc1sc2nc(-c3ccc(F)cc3)nn2c1C,inactive
5,Cc1noc2ncnc(NCc3cccc(Cl)c3)c12,inactive
6,CCn1c(SCc2cccc(Br)c2)nnc1-c1nonc1NC(C)=O,inactive
7,COc1ccc(Cl)cc1Nc1sc(C(=O)c2ccccc2)c(N)c1C(=O)Nc1ccccc1,inactive
8,O=C(C=Cc1ccc(CN(CCO)CCc2c[nH]c3ccccc23)cc1)NO,2.13 µM (active)
9,CCN(c1ccccc1)S(=O)(=O)c1c(-c2ccc(C)cc2)csc1C(=O)OC,inactive
10,Cn1c(NCCN(CCO)CCCc2ccc([N+](=O)[O-])cc2)cc(=O)n(C)c1=O,inactive
11,CCc1ccc(-n2nc(C)c3c(C(=O)Nc4cccc(C(F)(F)F)c4)cc(C)nc32)cc1,inactive
12,COc1ccccc1CNS(=O)(=O)c1ccc2c(c1)CC(C)N2C(=O)C1CCC1 (centres undefined),inactive
13,Cc1ccc(S(=O)(=O)NCCc2csc(-c3ccc(Cl)cc3)n2)cc1,inactive
14,Cc1ccc(CCNC(=O)c2cc3c(s2)-c2ccccc2OC3)cc1,inactive
15,O=C1CCCc2cc(S(=O)(=O)NCC3CCC(C(=O)Nc4ccccc4F)CC3)ccc2N1 (centres undefined),inactive
16,COc1ccc(NC(=O)Cn2nc(-c3ccncc3)ccc2=O)cc1Cl,inactive
17,Cc1ccc(-c2[nH]c3ccccc3c2SCCNC(=O)c2ccc(S(=O)(=O)N(C)C)cc2)cc1,inactive
18,COc1ccc(NC(=O)CSc2oc(-c3cccs3)nc2S(=O)(=O)c2ccccc2)c(OC)c1,inactive
19,CC(=O)Nc1ccc(S(=O)(=O)Nc2cc(-c3cn4ccccc4n3)ccc2C)cc1,10.7 µM (active)
